Test results as given in PubChem BioAssay AID1920062 (Sanford-Burnham Center for Chemical Genomics, 2024).
About 400 (0.11%) of roughly 370,000 compounds were called active. The entries come from a sample that favours actives as a whole. Unmarked numbers belong to inactive results.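 Rule for the calls: active = activation at 10 µM reaching about 35% in either raw or pattern-adjusted values (limit read from the data); inactive = the rest.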

Molecular target: Atrial natriuretic peptide receptor 2 (Homo sapiens) (UniProt P20594)
Experiment: human GC-B receptor activators, primary screen, HEK293 GC-B cells, cGMP TR-FRET, EC30 CNP (AID 1920062)
Settings: at 10 µM, hits give high values, 0% at EC30 CNP, 100% saturating CNP

Sequence of Atrial natriuretic peptide receptor 2 (Homo sapiens) (P20594 whole entry, looked up): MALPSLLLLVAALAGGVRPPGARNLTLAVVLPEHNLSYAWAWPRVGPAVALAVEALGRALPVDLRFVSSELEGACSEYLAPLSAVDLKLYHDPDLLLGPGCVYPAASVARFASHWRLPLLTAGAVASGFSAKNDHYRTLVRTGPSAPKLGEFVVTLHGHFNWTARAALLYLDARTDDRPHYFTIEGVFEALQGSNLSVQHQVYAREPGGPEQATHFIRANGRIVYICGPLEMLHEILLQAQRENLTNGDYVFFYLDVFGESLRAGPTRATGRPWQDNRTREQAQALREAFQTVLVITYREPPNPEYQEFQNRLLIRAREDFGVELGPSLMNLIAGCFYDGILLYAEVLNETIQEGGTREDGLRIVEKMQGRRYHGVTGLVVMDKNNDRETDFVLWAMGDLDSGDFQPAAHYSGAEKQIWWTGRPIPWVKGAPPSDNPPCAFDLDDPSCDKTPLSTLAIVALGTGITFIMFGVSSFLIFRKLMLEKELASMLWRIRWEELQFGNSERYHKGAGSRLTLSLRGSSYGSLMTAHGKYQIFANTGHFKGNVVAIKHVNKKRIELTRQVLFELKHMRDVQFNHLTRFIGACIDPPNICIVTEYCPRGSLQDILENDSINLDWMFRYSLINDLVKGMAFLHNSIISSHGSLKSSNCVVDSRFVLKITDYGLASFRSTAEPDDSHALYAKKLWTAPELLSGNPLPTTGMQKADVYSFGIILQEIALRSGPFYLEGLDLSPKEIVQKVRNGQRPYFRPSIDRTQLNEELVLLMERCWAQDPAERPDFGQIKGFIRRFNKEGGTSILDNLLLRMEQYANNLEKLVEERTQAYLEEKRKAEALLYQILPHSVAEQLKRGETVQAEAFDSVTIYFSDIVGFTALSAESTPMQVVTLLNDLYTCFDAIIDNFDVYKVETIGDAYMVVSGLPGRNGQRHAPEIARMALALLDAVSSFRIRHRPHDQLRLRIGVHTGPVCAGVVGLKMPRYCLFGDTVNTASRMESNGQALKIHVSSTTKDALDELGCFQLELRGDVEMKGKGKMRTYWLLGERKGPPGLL

Compound | activation
C=CCn1c(=O)c(C(=O)NCc2ccc3c(c2)OCO3)c(O)c2ccccc21 | 5.25%
COc1ccc(C(CNC(=O)c2ccc(S(=O)(=O)Nc3ccccc3F)cc2)N(C)C)cc1 (stereo not drawn) | -0.81%
CN(C)c1nc2n(c(=O)n1)CCO2 | 4.05%
CCN(C(=O)COC(=O)c1c(NC(C)=O)sc(C)c1C)C1CCS(=O)(=O)C1 (stereo not drawn) | -6.94%
CCOC(=O)Cc1c(C)nc2c(C#N)c(C)nn2c1C | 6.49%
Nc1ncnc(Nc2cccc(Cl)c2Cl)n1 | 1.89%
CC1=NN(C(=O)Cc2ccc(C)cc2)C(O)(c2cccnc2)C1 (stereo not drawn) | -0.71%
CCOC(=O)C1CCN(C(=O)Cc2c(C(=O)O)[nH]c3ccccc23)CC1 | -0.71%
COc1cccc(CC(=O)N2CCN(C(=O)C(=O)c3cccc(C(F)(F)F)c3)CC2)c1 | 0.51%
COC(=O)[C@]1(Cc2ccccc2)N[C@H](CN(C)S(=O)(=O)c2ccc(F)cc2)[C@@H]2C(=O)N(Cc3ccccc3)C(=O)[C@@H]21 | -3.49%
Cc1cc(C)c(C#N)c(SCc2ccc3c(c2)OCO3)n1 | 6.77%
Cc1ccc(CN(N=Nc2nonc2N)c2nonc2N)c(C)c1 | 42.7% (active)
CC(Oc1ccc(F)cc1F)C(=O)/C=C/N(C)C (stereo not drawn) | 1.84%
C=CCn1nc(C(=O)OCC)cc1-c1sc(NC(=O)c2ccccc2)nc1C | 3.57%
O=C(CCCN1C(=O)C2C3C=CC(C3)C2C1=O)N1CCN(c2ccccc2)CC1 (stereo not drawn) | 6.38%
CCCCn1c(N)c(N2CCOCC2)c(=O)n(CC(=O)NCCc2ccccc2)c1=O | 0.41%
Cc1ccc(NC(=O)CSCC(=O)N2CCOCC2)cc1 | 2.72%
CCOCCCNC(=O)Cc1cc(=O)[nH]c(=O)[nH]1 | -0.88%
c1coc(CCNc2ncnc3ccc(-c4ccc5c(c4)OCO5)cc23)c1 | 50.1% (active)
C=CCN(CC=C)C(=O)COC(=O)c1n[nH]c2ccccc12 | -3.45%
O=C(OCCN1C(=O)c2ccccc2C1=O)[C@@H]1CC(O)CN1S(=O)(=O)c1ccccc1[N+](=O)[O-] (stereo partly drawn) | -3.1%
O=C(/C=C/[C@H]1O[C@@H](n2cnc3c(NC(=O)c4ccccc4)ncnc32)[C@H](O)[C@@H]1O)NCc1ccccc1 | -3.16%
CCCCc1ccc(S(N)(=O)=O)cc1 | 1.33%
C/C(Cl)=C\Cn1c(Nc2cccc(C)c2)nc2c1c(=O)n(C)c(=O)n2C | 45.4% (active)

Compound | activation
C=C1C2C[C@H](O)C(C)(C)[C@@]2(O)[C@H](O)C[C@]23C[C@@](C)(O)[C@H](CC[C@H]12)[C@H]3O (stereo partly drawn) | 5.08%
c1ccc(CSc2ncnc3c2sc2nc(N4CCOCC4)c4c(c23)CCCC4)cc1 | -0.49%
CC(C)C(NC(=O)c1c(F)cccc1F)C(=O)NNC(=O)c1ccccc1 (stereo not drawn) | 3.58%
Cc1ccc(C)n1-c1ccncc1 | 1.81%
Cc1ccc(NS(=O)(=O)c2ccc(C(=O)NCCCN3CCOCC3)cc2)cc1 | 1.4%
CCCc1nn(C)c2c(=O)[nH]c(-c3cc(S(N)(=O)=O)ccc3OCC)nc12 | 55% (active)
CC1CCCCN1S(=O)(=O)CCNC(=O)c1ccccc1 (stereo not drawn) | -2.73%
CC(NCc1nc2ccccc2n1C)C12CC3CC(CC(C3)C1)C2 (stereo not drawn) | -3.22%
Cc1nnc(NC(=O)CSc2nc(C3CCCCC3)nc3ccccc23)s1 | 3.79%
Cc1cnc(C)c(N2CCN(C(=O)C3CCC(=O)N(CCc4cccc(F)c4)C3)CC2)n1 (stereo not drawn) | 1.57%
CC1=NN(/C(=N\c2nnc(C)s2)Nc2ccccc2)[C@H](c2ccc(C)cc2)S1 | -13.9%
O=C1OCC2=C1C(c1ccccc1)CC(=O)N2c1cccc(F)c1 (stereo not drawn) | 3.79%
CCOC(=O)N1CCN(C(=O)CN(C2CCCCC2)S(C)(=O)=O)CC1 | 6.88%
O=C(CC1CCCCC1)NCc1ccccc1 | 0.16%
CC(=O)N1C(C)c2ccccc2C(C)(C)CC12CCCCC2 (stereo not drawn) | 1.32%
CC(C)(C)c1ccc(CSc2nnc(-c3cccs3)o2)cc1 | 3.23%
O=C(CCCCCN1C(=O)C2C3C=CC(C3)C2C1=O)Nc1ccccn1 (stereo not drawn) | 9.16%
C/C(=N\N(C)C)c1ccc(OCCOc2ccc([N+](=O)[O-])cc2)cc1 | 4.4%
CCCCn1c(N)c(N(CC(C)C)C(=O)c2cccc(S(=O)(=O)N3CCN(C(C)=O)CC3)c2)c(=O)[nH]c1=O | 4.82%
O/N=C(\c1ccc2c(c1)OCCO2)C1CCCCC1 | 0.81%
CC(=O)c1cccc(-n2nnnc2SCC(=O)NNC(=O)C2CCCCC2)c1 | 1.65%
CCCC(c1nnnn1C(C)(C)C)N1CCN(Cc2ccccc2)CC1 (stereo not drawn) | -1.17%
CCn1c(SCC(=O)NNC(=O)c2ccc(OC)cc2)nnc1C(C)C | 1.41%
O=Cc1c(Cl)cccc1Cl | -13.9%
